# From PubChem BioAssay (Tox21)
# A number with no mark means an inactive call. Inconclusive results are not listed. Where a call stands in place of a potency, no number is given. Active and inactive are the calls of the source. Unless noted, the call rests on the fitted dose curve; in most records, active means well fitted curve in the direction sought with a large enough effect in the repeat runs; inconclusive means weak or mixed curves; inactive means no such curve, though single readings can be large; an effect the other way counts as inactive or inconclusive.
# Tests used:
# [1] = Human pregnane X receptor (PXR) small molecule agonists, qHTS cell viability counter screen (AID 1346977); details: PXR-Luc HepG2 viability, CellTiter-Fluor, 24 h; series mostly up to 92.4 µM; further: nearly all actives have a fitted effect of over 50% in size; further: potency means the concentration at half of the fitted maximal effect
# Summary of the method: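 HepG2 cells stably carrying the PXR-Luc reporter are cultured with 5% charcoal-stripped FBS and treated with compounds for 24hr. CellTiter-Fluor is added at 23hr and fluorescence is read after 1hr.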
# [2] = Caspase-3/7 induction in HepG2 cells by small molecules, qHTS assay (AID 1346978); details: HepG2 caspase-3/7 activation, Caspase-Glo luminescence, 17 h; series mostly up to 92.4 µM; further: nearly all actives have a fitted effect of over 15% in size
# Summary of the method: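 Wild-type HepG2 cells (2,000/well) were settled 5 h at 37 C, 5% CO2, then exposed to compounds in DMSO for 17 h. Caspase-3/7 activity was read by luminescence 30 min after adding Caspase-Glo 3/7 reagent at room temperature.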
# [3] = Caspase-3/7 induction in CHO-K1 cells by small molecules, qHTS cell viability counter screen (AID 1346979); details: CellTiter-Fluor fluorescence, 17 h; series mostly up to 92.4 µM; further: nearly all actives have a fitted effect of over 35% in size; further: potency means the concentration at half of the fitted maximal effect
# Summary of the method: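 Seeding: 1,500 CHO-K1 cells/well. Rest: 5hr, 37C. Treatment: compounds in DMSO, 16hr. Read: CellTiter-Fluor, 1hr, fluorescence.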
# [4] = Caspase-3/7 induction in CHO-K1 cells by small molecules, qHTS assay (AID 1346980); details: CHO-K1 caspase-3/7 induction, Caspase-Glo luminescence, 17 h; series mostly up to 92.4 µM; further: nearly all actives have a fitted effect of over 15% in size
# Summary of the method: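 Wild-type cells were seeded at 1,500 per well and settled 5 hr at 37 C, 5% CO2, then exposed to DMSO-dissolved compounds for 17 hr. Caspase-Glo 3/7 reagent was added, and luminescence was read after 30min at room temperature.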
# [5] = Caspase-3/7 induction in HepG2 cells by small molecules, qHTS cell viability counter screen (AID 1346981); details: CellTiter-Fluor fluorescence, 17 h; series mostly up to 92.4 µM; further: nearly all actives have a fitted effect of over 30% in size; further: potency means the concentration at half of the fitted maximal effect
# Summary of the method: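 Treatment of HepG2 cells with DMSO-delivered compounds ran 16 hr at 37 C following a 5-hr pre-incubation of 2,000 cells/well. CellTiter-Fluor fluorescence, read after 1 hr, served as the viability measure in a qHTS format.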
# [6] = target: Nuclear receptor subfamily 1 group I member 2 (Homo sapiens) (UniProt O75469); assay: Human pregnane X receptor (PXR) small molecule agonists, qHTS assay (AID 1346982); details: PXR-Luc HepG2, CYP3A4 luciferase reporter, 24 h; series mostly up to 92.4 µM; further: nearly all actives have a fitted effect of over 35% in size; further: potency means the concentration at half of the fitted maximal effect
# Chain of Nuclear receptor subfamily 1 group I member 2 (Homo sapiens) (O75469 whole entry, looked up): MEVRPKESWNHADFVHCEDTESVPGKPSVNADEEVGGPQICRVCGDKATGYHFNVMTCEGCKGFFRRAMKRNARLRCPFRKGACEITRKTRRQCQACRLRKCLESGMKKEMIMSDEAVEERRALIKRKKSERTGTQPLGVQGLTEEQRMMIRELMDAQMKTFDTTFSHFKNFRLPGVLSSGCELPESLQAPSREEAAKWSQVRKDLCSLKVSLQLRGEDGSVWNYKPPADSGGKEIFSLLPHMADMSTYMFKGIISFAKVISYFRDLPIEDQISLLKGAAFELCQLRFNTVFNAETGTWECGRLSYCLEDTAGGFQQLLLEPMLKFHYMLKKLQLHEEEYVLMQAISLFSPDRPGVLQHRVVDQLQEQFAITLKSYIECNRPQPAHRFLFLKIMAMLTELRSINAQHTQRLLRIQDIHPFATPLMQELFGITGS
# Summary of the method: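 Stable HepG2 line reporting PXR-mediated CYP3A4 expression via luciferase. Treatment: 24 hr with compounds in DMSO at 37 C. Detection: ONE-Glo luminescence.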
# [7] = target: Nuclear receptor subfamily 1 group I member 2 (Rattus norvegicus) (UniProt Q9R1A7); assay: Rat pregnane X receptor (rPXR) activation by small molecules, qHTS assay (AID 1346983); details: rPXR luciferase reporter cells, One-Glo luminescence, 24 h; max activation: stronger effect = higher value; further: nearly all actives have a fitted effect of over 20% in size; further: potency means the concentration at half of the fitted maximal effect
# Chain of Nuclear receptor subfamily 1 group I member 2 (Rattus norvegicus) (Q9R1A7 whole entry, looked up): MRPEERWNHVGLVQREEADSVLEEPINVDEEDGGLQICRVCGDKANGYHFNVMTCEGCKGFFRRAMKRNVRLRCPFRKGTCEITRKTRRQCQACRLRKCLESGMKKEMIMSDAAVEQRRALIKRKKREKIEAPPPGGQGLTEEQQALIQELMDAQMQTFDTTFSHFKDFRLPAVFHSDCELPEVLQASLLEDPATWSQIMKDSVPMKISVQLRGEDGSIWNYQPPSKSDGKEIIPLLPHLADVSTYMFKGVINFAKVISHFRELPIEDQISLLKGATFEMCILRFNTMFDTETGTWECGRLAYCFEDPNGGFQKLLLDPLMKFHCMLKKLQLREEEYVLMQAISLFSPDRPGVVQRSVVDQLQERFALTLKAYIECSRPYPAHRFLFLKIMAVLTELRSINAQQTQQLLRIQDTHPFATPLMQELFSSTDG
# Summary of the method: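 Cell-based rPXR luciferase reporter assay, 2,000 cells per well, rested 5hr at 37 C before compound addition in DMSO, then 24 hr at 37 C. One-Glo reagent was added and luminescence read after 30 min at room temperature.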
# [8] = target: Nuclear receptor subfamily 1 group I member 2 (Homo sapiens) (UniProt O75469); assay: CYP3A4 induction through human pregnane X receptor (PXR) by small molecules, qHTS assay (AID 1346984); details: DPX-2 HepG2 PXR, CYP3A4-luciferin luminescence, 24 h; series mostly up to 46.1 µM; further: nearly all actives have a fitted effect of over 40% in size
# Summary of the method: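 After 24 h at 37C with compound, DPX-2 cells (HepG2, co-transfected PXR response element and CYP3A4 promoter-luciferase) got 3uM final P450-Glo Luciferin-IPA for 3 h; One-Glo luminescence followed.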
# [9] = target: Nuclear receptor subfamily 1 group I member 2 (Homo sapiens) (UniProt O75469); assay: Human pregnane X receptor (PXR) activation by small molecules, qHTS assay (AID 1346985); details: DPX-2 HepG2 CYP3A4-luciferase, 24 h; series mostly up to 38.3 µM; further: nearly all actives have a fitted effect of over 40% in size; further: potency means the concentration at half of the fitted maximal effect
# Summary of the method: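 DPX-2 cells (HepG2 co-transfected with a PXR response element and a CYP3A4-promoter luciferase construct) were seeded at 2,000 per well, rested 5 hr at 37C, then exposed to DMSO-dissolved compounds for 24 hr. Activation was read as luciferase luminescence.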
# [10] = target: Acetylcholinesterase (Homo sapiens) (UniProt P22303); assay: Acetylcholinesterase (AChE) small molecule antagonists: colormetric cell-based qHTS assay (AID 1347395; calls by dose curve; further: nearly all actives have a fitted effect of over 30% in size; further: potency means the concentration at half of the fitted maximal effect); details: SH-SY5Y cells AChE activity, colorimetric (Ellman); series mostly up to 115 µM
# Chain of Acetylcholinesterase (Homo sapiens) (P22303 whole entry, looked up): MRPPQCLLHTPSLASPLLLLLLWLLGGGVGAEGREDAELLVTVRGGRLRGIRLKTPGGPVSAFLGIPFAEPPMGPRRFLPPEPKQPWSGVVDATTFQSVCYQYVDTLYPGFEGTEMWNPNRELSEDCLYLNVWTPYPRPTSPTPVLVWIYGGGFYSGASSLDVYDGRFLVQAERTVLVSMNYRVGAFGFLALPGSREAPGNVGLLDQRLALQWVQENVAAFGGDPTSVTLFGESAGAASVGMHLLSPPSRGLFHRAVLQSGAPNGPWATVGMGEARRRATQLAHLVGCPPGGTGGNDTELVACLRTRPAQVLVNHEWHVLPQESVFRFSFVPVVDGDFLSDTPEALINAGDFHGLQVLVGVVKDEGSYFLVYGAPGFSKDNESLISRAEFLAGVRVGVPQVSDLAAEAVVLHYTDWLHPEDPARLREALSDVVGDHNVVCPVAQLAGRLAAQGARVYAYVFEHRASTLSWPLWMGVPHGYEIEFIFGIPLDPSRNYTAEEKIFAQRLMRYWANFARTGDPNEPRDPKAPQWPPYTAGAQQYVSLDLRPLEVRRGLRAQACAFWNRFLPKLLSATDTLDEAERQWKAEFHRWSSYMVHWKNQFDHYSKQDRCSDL
# Summary of the method: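 Quantitative HTS in attached SH-SY5Y cells: 30 min compound exposure, then 90 min with acetylthiocholine and DTNB at 37 C; colour from thiocholine reports AChE activity.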
Structure (SMILES),Potency [1],Potency [2],Potency [3],Potency [4],Potency [5],Potency [6],max activation [7],Potency [8],Potency [9],Potency [7],Potency [10]
CC(C)CC(N(C)C)C1(c2ccc(Cl)cc2)CCC1 (stereo not given),inactive,inactive,inactive,inactive,inactive,inactive,-2.56%,inactive,inactive,,
CN1C[C@@H](NS(=O)(=O)N(C)C)C[C@@H]2c3cccc4c3c(cn4C)C[C@H]21,inactive,inactive,inactive,inactive,inactive,23.7 µM (active),,,,10 µM (active),inactive
O=C(CCN1CC1)OCC(CO)(COC(=O)CCN1CC1)COC(=O)CCN1CC1,inactive,inactive,inactive,inactive,inactive,inactive,,,,,
CCS(=O)(=O)C(C)(C)S(=O)(=O)CC,inactive,inactive,inactive,inactive,inactive,inactive,-0.861%,inactive,inactive,,inactive
CC(C)COP(=O)(OCC(C)C)OCC(C)C,inactive,inactive,inactive,inactive,inactive,inactive,,,,,
COC(=O)C(c1ccccc1)C1CCCCN1 (stereo not given),inactive,inactive,inactive,inactive,inactive,inactive,-3.29%,inactive,inactive,,inactive
CCN(CC)C(C)C(=O)c1ccccc1 (stereo not given),inactive,inactive,inactive,inactive,inactive,inactive,-2.77%,inactive,inactive,,inactive
COc1ccc(C(=O)N2CCCC2=O)cc1,inactive,inactive,inactive,inactive,inactive,,,,,,
Clc1ccccc1N1CCNCC1,inactive,inactive,inactive,inactive,inactive,inactive,,,,,
O=C(N[C@H]1CN2CCC1CC2)c1cc2ccoc2cn1,inactive,inactive,inactive,inactive,inactive,inactive,,,,,
COc1cc(OC)nc(NC(=O)NS(=O)(=O)c2ncccc2OCC(F)(F)F)n1,inactive,inactive,inactive,inactive,inactive,inactive,,,,,
O=C(O)c1ccc2[nH]cc(CCCCN3CC=C(c4ccccc4)CC3)c2c1,inactive,inactive,inactive,inactive,inactive,inactive,-0.864%,inactive,inactive,,inactive
CNC(=O)Oc1cccc(C(C)C)c1,inactive,inactive,inactive,inactive,inactive,,,,,,
O=NN1CCN(N=O)CC1,inactive,inactive,inactive,inactive,inactive,inactive,,,,,
Nc1ccccc1Cl,inactive,inactive,inactive,inactive,inactive,inactive,,,,,
CCC1(c2ccccc2)C(=O)N=C(O)NC1=O (stereo not given),inactive,inactive,inactive,inactive,inactive,53 µM (active),,,,,
[O]=[Cd],inactive,inactive,inactive,inactive,inactive,inactive,0.414%,inactive,inactive,,inactive
C[C@@H]1CN(C2CCC(C#N)(c3ccc(F)cc3)CC2)CC[C@]1(C(=O)O)c1ccccc1 (stereo not given in full),inactive,inactive,inactive,inactive,inactive,inactive,-1.37%,inactive,inactive,,inactive
NC1=NC(=O)C(c2ccccc2)O1 (stereo not given),inactive,inactive,inactive,inactive,inactive,inactive,-2.64%,inactive,inactive,,inactive

Structure (SMILES),Potency [1],Potency [2],Potency [3],Potency [4],Potency [5],Potency [6],max activation [7],Potency [8],Potency [9],Potency [7],Potency [10]
CCS(=O)(=O)CCSP(=O)(OC)OC,inactive,inactive,inactive,inactive,inactive,inactive,,,,,
ClCCCN1CCN(c2cccc(Cl)c2)CC1,inactive,inactive,inactive,inactive,inactive,inactive,,,,,
OC(c1ccccc1)(c1ccccc1)C1CCNCC1,inactive,inactive,inactive,inactive,inactive,inactive,-4.65%,inactive,inactive,,inactive
ClC(Cl)(Cl)C(Cl)(Cl)Cl,inactive,inactive,inactive,inactive,inactive,inactive,,,,,
CN/C(=N\[N+](=O)[O-])NCC1CCOC1 (stereo not given),inactive,inactive,inactive,inactive,inactive,,,,,,
COC(=O)c1ccccc1S(=O)(=O)NC(=O)Nc1nc(C)cc(C)n1,inactive,inactive,inactive,inactive,inactive,inactive,,,,,
COc1cc(OC)nc(Oc2cccc(Oc3nc(OC)cc(OC)n3)c2C(=O)O)n1,inactive,inactive,inactive,inactive,inactive,inactive,,,,,
CCOC(=O)N(C)C(=O)CSP(=S)(OCC)OCC,inactive,inactive,inactive,inactive,inactive,30.6 µM (active),,,,,
Nc1n[nH]c(N)n1,inactive,inactive,inactive,inactive,inactive,inactive,,,,,
CCOP(=S)(OCC)Oc1cc(-c2ccccc2)on1,inactive,inactive,inactive,inactive,inactive,24.3 µM (active),,,,,
C[N+](=O)[O-],inactive,inactive,inactive,inactive,inactive,inactive,,,,,
COc1ncc(F)c2nc(S(=O)(=O)Nc3c(F)cccc3F)nn12,inactive,inactive,inactive,inactive,inactive,inactive,,,,,
Cc1ncsc1CCCl,inactive,inactive,inactive,inactive,inactive,inactive,-0.969%,inactive,inactive,,
Cc1cc(C)c(C(=O)P(=O)(C(=O)c2c(C)cc(C)cc2C)c2ccccc2)c(C)c1,inactive,inactive,inactive,inactive,inactive,24.3 µM (active),,,,,
ClCCOCOCCCl,inactive,inactive,inactive,inactive,inactive,inactive,,,,,
N#CC(Cl)(Cl)Cl,inactive,inactive,inactive,inactive,inactive,inactive,,,,,
CC(=O)Nc1cc([As](=O)(O)O)ccc1O,inactive,inactive,inactive,inactive,inactive,inactive,-4.41%,inactive,inactive,,inactive
C[C@H]1CCC[C@H](O)CCCCCc2cc(O)cc(O)c2C(=O)O1,48.9 µM (active),inactive,61.6 µM (active),inactive,54.9 µM (active),7.75 µM (active),-2.62%,inactive,12.6 µM (active),,inactive
CCC/C(=N\OCC)C1=C(O)CC(CC(C)SCC)CC1=O (stereo not given),inactive,inactive,inactive,inactive,inactive,48.9 µM (active),,,,,inactive

Structure (SMILES),Potency [1],Potency [2],Potency [3],Potency [4],Potency [5],Potency [6],max activation [7],Potency [8],Potency [9],Potency [7],Potency [10]
N#CCCC#N,inactive,inactive,inactive,inactive,inactive,inactive,,,,,inactive
CNC(=O)N(C)c1nc2ccccc2s1,inactive,inactive,inactive,inactive,inactive,30.6 µM (active),,,,,inactive
CCC#N,inactive,inactive,inactive,inactive,inactive,inactive,,,,,inactive
O=CNC(N1CCN(C(NC=O)C(Cl)(Cl)Cl)CC1)C(Cl)(Cl)Cl (stereo not given),inactive,inactive,inactive,inactive,inactive,27.3 µM (active),,,,,inactive
Cc1coc2c1CCC(C)C2 (stereo not given),inactive,inactive,inactive,inactive,inactive,17.8 µM (active),,,,,inactive
COC(=O)C(C)Oc1ccc(Oc2ccc(Cl)cc2Cl)cc1 (stereo not given),inactive,inactive,inactive,inactive,inactive,inactive,,,,,inactive
C=C(C)CN(CC)c1c([N+](=O)[O-])cc(C(F)(F)F)cc1[N+](=O)[O-],inactive,inactive,inactive,inactive,inactive,27.3 µM (active),,,,,inactive
CC1CN1P(=O)(N1CC1C)N1CC1C (stereo not given),inactive,inactive,inactive,inactive,inactive,inactive,,,,,inactive
CCCSP(=O)(OCC)Oc1ccc(Br)cc1Cl (stereo not given),inactive,inactive,inactive,inactive,inactive,29.7 µM (active),,,,,6.88 µM (active)
Cc1ncc(CNC(=O)N(CCCl)N=O)c(N)n1,inactive,inactive,inactive,inactive,inactive,inactive,,,,,inactive
COP(=S)(OC)Oc1c(Cl)cc(C)cc1Cl,inactive,inactive,inactive,inactive,inactive,24.3 µM (active),,,,,inactive
CCOP(=S)(OCC)Oc1ncn(-c2ccccc2)n1,inactive,inactive,inactive,inactive,inactive,27.3 µM (active),,,,,31.7 µM (active)
COC(=O)C1=CCCN(C)C1,inactive,inactive,inactive,inactive,inactive,inactive,,,,,inactive
CC(C)[N+](=O)[O-],inactive,inactive,inactive,inactive,inactive,inactive,,,,,inactive
CC(N)=S,inactive,inactive,inactive,inactive,inactive,inactive,,,,,inactive
CCCCCCI,inactive,inactive,inactive,inactive,inactive,inactive,,,,,inactive
CC1CCCCC1NC(=O)Nc1ccccc1 (stereo not given),inactive,inactive,inactive,inactive,inactive,24.3 µM (active),,,,,inactive
CN(N=O)C(N)=O,inactive,inactive,inactive,inactive,inactive,inactive,,,,,inactive
